SSB-PriA inh = blocks PriA binding to SSB C-terminal tail | AID 1272365 | actives 0.6% (n = 430,000) | AlphaScreen SSBct-PriA binding, biotinylated peptide | inhibition, % at 33 µM; in the data active means inhibition mostly above about 37%, no sharp cut-off; inactive means mostly below about 20%;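 further: plate controls were negative control peptide for no effect and reference peptide for full effect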
Sa ugtP lethal = growth inhibition of S. aureus ugtP deletion strain; S. aureus RN4220 ugtP deletion, OD600 growth, 16 h; growth inhibition, % (concentration not given with the values); actives 0.54% (n = 330,000); AID 1259309; in the data active means growth inhibition above about 68%;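 further: plate controls were untreated wells for no effect and antibiotic for full effect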
Sa RN4220 lethal = kills Staphylococcus aureus RN4220. actives 0.33% (n = 330,000). AID 1259311. inhibition, % (no concentration beside the values). S. aureus RN4220 growth, OD600, 16 h; in the data active means inhibition above about 85%;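 further: plate controls were untreated cells for no effect and reference antibiotic for full effect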
An asterisk follows results filed as active; x = no result given; ! = not active in a repeat. The list is not random: actives were taken first. Their share in the collection is about 1%.

SMILES | SSB-PriA inh | Sa ugtP lethal | Sa RN4220 lethal
Cc1ccc(N2C(=O)C3N=NN(c4ccc(Cl)cc4)C3C2=O)cc1F (stereo not drawn) | -1 | x | x
COc1cnc(-c2ccccn2)nc1Oc1c(C)cccc1C | 49* | -4 | 6
CC(=NNc1nc2ccccc2[nH]1)c1ccc(N2CCOCC2)cc1 | 54* | 1 | 1
COC1CCN(C2CCN(C(=O)NCc3ccc(Cl)cc3)CC2)CC1 | -14 | x | x
c1ccc(Nc2ccc(N3CCNCC3)nn2)nc1 | 56* | x | x
COc1ccc(C2NCCc3c2[nH]c2ccccc32)cc1CN1CCc2cc(OC)c(OC)cc2C1C (stereo not drawn) | 44* | 1 | 2
Cc1cc(Nc2ccc(C)c(Cl)c2)nc(-n2nc(C)cc2C)n1 | 0 | x | x
CCOc1ccc(NC(=O)CSc2nnc(-c3ccccn3)n2N)cc1 | 64*! | 7 | 5
CCOC(=O)CNC(=O)c1nnn2cc(-c3ccccc3OC)[nH]c(=O)c12 | -4 | x | x
Cc1oncc1C(=O)N(Cc1cccs1)Cc1cccn1C | 7 | x | x
CC(C)Oc1ccc(-c2noc(CN3N=NC4C(=O)N(c5ccc6c(c5)CCC6)C(=O)C43)n2)cc1 (stereo not drawn) | 0 | x | x
Cc1nn(C)c(C(=O)Sc2ccccc2)c1[N+](=O)[O-] | 3 | 8 | -2
Cc1cc(C)cc(OC(=O)CCN2C(=O)c3ccccc3C2=O)c1 | -10 | 84* | 4
O=C(c1ccoc1)N1CCCCC(c2ccc(F)cc2)C1 (stereo not drawn) | -3 | x | x
Fc1cc(F)c2nc(NCc3ccccc3)sc2c1 | 4 | x | x
COc1ccc(NC(=O)ON=Cc2ccncc2)cc1 | 7 | 0 | 1
COc1ccc(OC)c(NC(=O)NC23CC4CC(C2)CC(c2ccc(C)cc2)(C4)C3)c1 | 3 | x | x
O=C(NC(=S)N1CCCc2ccccc21)c1ccccc1 | 42*! | 0 | 8
CCC(C)/C=C(C)/C=C/C1=CC2=C(Cl)C(=O)C(C)(OC(C)=O)C(=O)C2=CO1 (stereo not drawn) | 45* | 3 | -1
Cc1ccc(NS(=O)(=O)c2ccc3c(c2)NC(=O)CCS3)c(Cl)c1 | 8 | 90* | 96*
Cc1ccccc1NC1=C(C(=O)c2ccccc2)N(C)S(=O)(=O)c2ccccc21 | 1 | 18 | -4
O=C(CSc1nnc(-c2cccc(S(=O)(=O)N3CCCCC3)c2)o1)c1ccc(F)cc1 | -13 | x | x
Cc1nn2c(nc1=O)NNC2(C)C(C)(C)C (stereo not drawn) | -7 | 5 | 3
C=CCN1C(=O)C(Cc2ccc(C)cc2)SC1=NN=Cc1ccco1 (stereo not drawn) | -10 | 6 | 6
COc1ccccc1Nc1ccc(N)cc1 | 7 | 3 | 3
SMILES | SSB-PriA inh | Sa ugtP lethal | Sa RN4220 lethal
Cc1cncnc1N1CCN(S(=O)(=O)C2CC2)CC1 | -20 | x | x
Cc1cc(C=c2sc3nc4ccccc4n3c2=O)c(C)n1-c1ccccn1 | 1 | -8 | 8
CN(C)c1ccc(/C=C/c2ccc3c4ccccc4ccc3[n+]2-c2ccccc2)cc1 | 75 | 98* | 98*
CCC(Oc1ccccc1)C(=O)NC1C(=O)N2C1SC(C)(C)C2C(=O)O (stereo not drawn) | 0 | x | x
COCC(C)(O)CNC(=O)c1cc(C2CC2)on1 (stereo not drawn) | 4 | x | x
COC(=O)[C@@H]1C[C@@]2(O)[C@H](O)[C@H](O)[C@H](O)C[C@H]2N1Cc1cc(OC)cc(OC)c1 | -2 | x | x
CC(=O)Nc1cccc(-c2csc(Nc3ccccn3)n2)c1 | 17 | -17 | 17
COc1ccc(-c2ccc(/C=C3\C(=O)N(c4ccccc4)N=C3c3ccccc3)o2)c([N+](=O)[O-])c1 | -10 | 2 | -7
CC1(C)CC(=O)C2=C(C1)Nc1nc(SCc3ccccc3F)[nH]c(=O)c1C2c1ccccn1 (stereo not drawn) | -4 | x | x
Cc1cc(N2C(=O)C(=O)C(=C(O)c3ccc(OC(C)C)cc3)C2c2cccs2)no1 (stereo not drawn) | -8 | x | x
O=C(CNC(=O)c1ccccc1)NN=Cc1ccc([N+](=O)[O-])o1 | -3 | 2 | 6
Cc1oc2c(c1C(=O)c1ccc(Cl)cc1)C(=O)C(=O)c1ccccc1-2 | 7 | x | x
CCc1nnc(NC(=O)c2ccc(Cl)nc2)s1 | -13 | 7 | -3
COc1cccc(C(=O)Nc2ccc(Nc3ccc(-n4cccn4)nn3)cc2)c1OC | 70* | x | x
Cc1nn(C(C)C)c(C)c1S(=O)(=O)N1CCC(Oc2cccnn2)C1 (stereo not drawn) | -4 | x | x
Cc1cc(C(C)(C)C)cc(C)c1Cn1c2[n+](c3ccc(C(F)(F)F)cc31)CCCCC2 | 10 | 100* | 101*
c1ccc(-c2nc([P+](c3ccccc3)(c3ccccc3)c3ccccc3)c(N3CCCCCC3)o2)cc1 | 37* | x | x
O=C(NCCCN1CCO[C@H](c2ccccc2)C1)C(=O)Nc1ccccc1Cl | 2 | x | x
Cc1cc(N2CCCC2)nc(Nc2ccc(NS(=O)(=O)c3ccc(Cl)cc3)cc2)n1 | -9 | x | x
NC(=Nc1nc2ccccc2o1)NC(=O)c1ccccc1NC(=O)c1ccccc1 | -13 | x | x
COc1ccc(C(=O)Nc2c(N)nc(SCC(=O)NC3CCCCC3)[nH]c2=O)cc1 | -11 | x | x
O=C(Nc1ccc(Nc2ccc(-n3cccn3)nn2)cc1)c1ccccc1C(F)(F)F | 5 | x | x
Cn1nc(C(F)(F)F)c(C=NOCc2c(Cl)cccc2Cl)c1Cl | -13 | 93* | 4
O=C(O)CCCN1C(=O)/C(=C\c2ccc(-c3nc4ccccc4s3)o2)SC1=S | 5 | 100* | 47
COc1ccc(NC(=O)C(c2cc3c(cc2[N+](=O)[O-])OCO3)N(C)Cc2ccccc2)cc1 (stereo not drawn) | 47* | 8 | -1
SMILES | SSB-PriA inh | Sa ugtP lethal | Sa RN4220 lethal
O=C(Cn1c(=O)oc2cc(S(=O)(=O)N3CCCC3)ccc21)NC1CCCCC1 | -13 | -4 | 4
Cc1cccc(NC(=S)NNC(=O)COc2ccc(Cl)cc2Cl)c1C | 16 | x | x
Cc1ccc(NC(=S)Nc2ccc(OC(F)F)c(Cl)c2)cc1Cl | -21 | 67 | 75
CCOc1ccc2nc(NCCCN3CCOCC3)sc2c1 | -5 | x | x
CS(=O)(=O)c1ccc(C(=O)Nc2nc3c(Cl)c(Cl)ccc3s2)cc1 | -3 | x | x
C[n+]1c(-c2ccccc2)cc(CCCCc2cc(-c3ccccc3)[n+](C)c(-c3ccccc3)c2)cc1-c1ccccc1 | 13 | 77 | 93*
O=C(CCN1CCN(C(c2ccccc2)c2ccccc2)CC1)N/N=C\c1cc(Br)ccc1O | 19 | x | x
CS(=O)(=O)c1ccc(-c2ccc(NC(=O)c3ccco3)cc2)nn1 | -1 | x | x
COc1ccc(S(=O)(=O)N2CCC(c3cccs3)CC2)c(C)c1 | -11 | x | x
O=C(/C=C/c1ccc(Cl)cc1)c1ccc([N+](=O)[O-])o1 | -2 | x | x
N#Cc1nc(-c2ccc([N+](=O)[O-])cc2)oc1N1CCCCC1 | 8 | 1 | 0
O=C(NCc1cc(-c2cc3ccccc3o2)on1)c1cccs1 | -6 | x | x
Cc1cc(C)cc(NC(=S)Nc2ccc(Cl)c(Cl)c2)c1 | -11 | 101* | 100*
O=C1c2cccc3cccc(c23)C(=O)N1CCN1CCN(C(=S)Nc2ccc(Cl)cc2)CC1 | -13 | -5 | -1
O=C(NCc1ccco1)c1[nH]nc2c1COc1ccccc1-2 | 9 | x | x
COC(=O)c1ccccc1NC(=O)c1c[nH]c2c(C(F)(F)F)cccc2c1=O | -4 | x | x
O=[N+]([O-])c1nn(-c2ccc3c(c2)OCCO3)n(O)c1=NC1CCCCCC1 | 55* | -8 | -2
Fc1ccc(N2CCN(C(=S)c3ccc(-c4cc(Cl)ccc4Cl)o3)CC2)cc1 | -4 | x | x
O=C(CCc1ccc(Oc2cc([N+](=O)[O-])cc([N+](=O)[O-])c2)cc1)N1CCCCCC1 | 39* | 8 | 1
O=C1NC(=S)S/C1=C\C=C\c1ccc([N+](=O)[O-])o1 | 15 | 100* | 100*
c1ccc(-c2nc(N3CCCCCC3)c3ccccc3n2)nc1 | 87* | 57 | 5
COc1cc(C(=O)Nc2ccc(Nc3ccccc3)cc2)cc(OC)c1OC | 43* | 11 | -6
COc1ccc(NC(=O)/C(Cl)=C(/Cl)S(=O)(=O)Cc2ccc(C)cc2)cn1 | -3 | 98* | 37
COc1cccc(-c2cn3c(C(=O)Nc4nc(C)cs4)csc3n2)c1 | 7 | x | x
CC(C)CS(=O)(=O)NCc1ccc(C(=O)c2ccccc2)s1 | -13 | x | x
O=S(=O)(c1ccccc1Br)N1CC[C@H](n2cc(-c3ccccc3)nn2)C1 | -19 | x | x

Screens (PubChem)
